Pf growth 48h – inhibits P. falciparum growth in the first generation, 48 h; AID 504832; 310,000 compounds, 5.9% hits; Potency, µM (highest dose often 28.7 µM), inactives show at the top dose activity change, negative = inhibition, hits mostly inhibitors; P. falciparum luciferase growth in erythrocytes, 48 h; further: potency means the concentration at half of the fitted maximal effect; on the % scale 0 is the no-effect control and ±100 the full control effect
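Growth was read as firefly luciferase luminescence after a 48 h, 37 C, 5% CO2 exposure of compounds to reporter-bearing P. falciparum cultures (0.1% parasitemia, 2% hematocrit final) in Albumax-supplemented RPMI 1640.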
Pf growth 96h – P. falciparum growth inhibition at 96 hours; AID 504834; Potency, µM (series often up to 28.7 µM), for inactives: top-dose activity change, negative = inhibition, most hits filed as inhibitors; P. falciparum luciferase reporter growth, 96 h; 320,000 compounds, 6.9% hits; further: potency means the concentration at half of the fitted maximal effect; on the % scale 0 is the no-effect control and ±100 the full control effect
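Plates of compound plus infected erythrocytes (2% hematocrit, 0.05% parasitemia final) incubate 96 hours, 37 C, 5% CO2. Detection reagent added; reduced luminescence from the parasites' luciferase reporter flags inhibition.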
CHX counter – affects cycloheximide protein synthesis inhibition readout, counter-screen | AID 2314 | 300,000 compounds, 12% hits | cell reporter, cycloheximide protein synthesis inhibition counterscreen | max response, %; in the data active means max response mostly above about 13%, no sharp cut-off; inactive means mostly below about 14%; further: read at 38.3 µM for the half of the compounds with a filed dose; 0% is about no effect
Shiga inhibitor – Shiga toxin inhibition. Vero cells, Shiga toxin protein synthesis inhibition reporter. inhibition, % at 38.7 µM. 290,000 compounds, 9.2% hits; in the data active means inhibition mostly above about 28%, no sharp cut-off; inactive means mostly below about 43%; further: 0% is about no effect
* = called active by the depositor; i = inactive; ? = inconclusive; · = not tested or not shown; [ ] = remark or other dose. An excerpt weighted towards active compounds, which were near 21% of everything screened. Unless noted, the call rests on the fitted dose curve; in most records, active means well fitted inhibition curve with a large enough effect; inconclusive means small, poorly fitted or top-dose-only effect, or another doubt; inactive means no such curve, though single readings can be large or run the other way.

SMILES	Pf growth 48h	Pf growth 96h	CHX counter	Shiga inhibitor
O=C(O)CCN1C(=O)c2ccc(NC(=O)COc3ccccc3)cc2C1=O	43%	9%	1	1
CCc1ccccc1NC(=O)Nc1cccn(Cc2ccc(F)cc2)c1=O	-6%	?	-2	-5
Cc1c(C#N)c(O)n(CCO)c(=O)c1N=Nc1ccc(S(N)(=O)=O)cc1	10%	1%	2	-4
CC(C)(C)OC(=O)NS(=O)(=O)Nc1ccccc1Br	·	·	13	-8
CCOc1ccccc1O[C@@H](c1ccccc1)[C@@H]1CNCCO1	?	13µM*	·	·
COc1cc(CC(=O)OCC(=O)N2CC(=O)Nc3ccccc32)cc(OC)c1OC	66%	?	1	-3
Cc1cc(C(=O)NCCc2ccc(Cl)cc2)no1	6.6µM*	-19%	13	24
COC(=O)C1=CN(c2ccc(OC)cc2)C=C(C(=O)OC)C1c1ccc([N+](=O)[O-])cc1	13µM*	4.1µM*	-1	-1
Cc1cc(Cl)ccc1NC(=S)NCc1ccccc1	-7%	2%	2	-4
CC(C)=CCC/C(C)=C/Cc1c(O)ccc(C(=O)/C=C/c2ccc(O)cc2)c1O	?	8.3µM*	15	38
COC(=O)N/N=C/c1cccc([N+](=O)[O-])c1	62%	2%	8	23
Cc1ccc(NC(=O)COc2ccc(Br)cc2C)cc1	41%	-18%	70*	91*
COc1ccc(C(=O)NNC(=S)Nc2ccccc2)cc1	146%	i	41*	58
COc1ccc(Cn2c(=S)[nH]c3ccccc3c2=O)cc1	·	?	-3	-7
c1ccc(Nc2ccccn2)cc1	23%	·	17*	4
Cc1ccc(N2C(=O)CN(Cc3cccs3)C2=S)cc1C	-13%	7%	3	-14
CCCCOC(=O)c1cccc(NC(=O)CCC(=O)O)c1	4%	?	-2	8
CCOC(=O)Nc1cccc(Cl)c1C	2%	-2%	-4	7
CCC(=O)Nc1ccc(Cl)c(NC(=O)c2c(OC)cccc2OC)c1	?	10%	-2	-8
O=C(Nc1cccnc1)c1cc2c(s1)-c1ccccc1OC2	?	211%	43*	54*
Cc1ccc(-c2[nH]ncc2CN2CCN(C(=O)c3cccs3)CC2)cc1C	-9%	?	-2	-15
Cc1csc(CN(C)C(=O)c2cn(Cc3cccc4ccccc34)nn2)n1	11%	43%	21	36*
Cc1ccc(NC(=S)N2CCCCCC2)cc1	35%	94%	37*	75*
CN(CC(=O)Nc1cccc(F)c1)C(=O)C1(c2ccccc2)CC1	?	18%	·	·
COC(=O)[C@@]1(Cc2ccc(OC)cc2)[C@H]2c3cc(C(=O)N4CCCC4)n(CCN4CCNC4=O)c3C[C@H]2CN1C(=O)c1ccccc1	1.9µM*	1.7µM*	-1	-8
SMILES	Pf growth 48h	Pf growth 96h	CHX counter	Shiga inhibitor
CCN1C(=O)CC(Sc2ccccc2N)C1=O (stereo not given)	5%	1.5µM*	8	12
COc1ccc(-c2noc(CN(C)Cc3ccccc3)n2)cc1	21%	?	11*	18
CCOC(=O)N1CCC(N2Cc3cccc(C(=O)Nc4ccccc4OC)c3C2=O)CC1	9.3µM*	?	2	-10
COc1ccc(C2(C)NC(=O)N(CC(=O)c3cc(C)n(C4CC4)c3C)C2=O)cc1 (stereo not given)	?	3.7µM*	·	·
COCCNC(=O)c1cc(-c2cccs2)on1	109%	11%	34*	101*
O=C(Nc1cccc(Cl)c1)N(Cc1nc2ccccc2c(=O)[nH]1)C1CCCC1	-8%	4%	10	22
O=C(COC(=O)CNC(=O)c1ccco1)Nc1ncc(Cl)cc1Cl	1%	-12%	·	·
Cc1ccn2cc(-c3cccc(S(=O)(=O)N4CCCCC4)c3)nc2c1	-4%	?	21*	22
CC(=O)Nc1ccc2nc(-c3ccncc3)[nH]c2c1	·	-2%	10	30
CCCCN1C(=O)/C(=C\c2ccco2)C(=O)N(CCc2ccccc2)C1=O	-17%	36%	1	-11
CCOc1ccc(CSCCNC(=S)Nc2ccc(OC)cc2)cc1	8.3µM*	?	2	46
C/C(=N\Nc1c(Cl)c(Cl)nc(C(=O)O)c1Cl)c1ccc(O)cc1	7%	49%	-1	-5

Screening results (PubChem)
